One experiment concerns the target POU1 (OCT1 POU domain) (human, UniProt P14859 260-458). Description: EMSA-SELEX-seq; no BOB1; 20 mM Tris-HCl pH 7.6, 140 mM NaCl, 10% glycerol, 0.5 mM EDTA, 0.05% Triton X-100, 0.1 mg/mL BSA, 0.1 mg/mL poly(dI-dC), 5 mM DTT, room temperature, 20 min; high values mean tight binding. As to conditions: protein: recombinant; dsDNA, one strand shown. The method, boiled down: (§1)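 After expression in E. coli BL21, tagged POU-domain proteins were purified under denaturing conditions and then renatured. Each binding reaction held 30 ng protein and 300 ng of a PCR-amplified double-stranded random 35-nt library in 20 μL Tris–HCl pH 7.6 binding buffer, with or without 28 ng coactivator protein, for 20 min at RT. Bands holding complexes were cut from native 6% PAGE, eluted and PCR-amplified across four rounds, and the output was Illumina-sequenced. The value given for binding preference is the share, in percent, of sequenced 8-mers fitting a motif pattern.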
(In general: A gel shift assay detects complexes by their altered migration in electrophoresis.)

The target of another experiment is T1, POU2 (OCT2 POU domain) (human, UniProt P09086 175-386).
T1 sequence: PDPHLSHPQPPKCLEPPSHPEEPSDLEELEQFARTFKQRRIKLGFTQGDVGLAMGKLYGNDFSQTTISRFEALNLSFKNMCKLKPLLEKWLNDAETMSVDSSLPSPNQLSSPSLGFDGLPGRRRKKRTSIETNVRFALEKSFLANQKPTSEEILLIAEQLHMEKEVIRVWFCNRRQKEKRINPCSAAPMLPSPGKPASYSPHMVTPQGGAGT
Described as above. As to conditions: protein: recombinant; dsDNA, one strand shown. The method, boiled down: as §1

Experiment [1] has as its target POU1 (OCT1 POU domain);BOB1 (OBF1, OCA-B) (human;human, UniProt P14859;Q16633 260-458;1-256, |). Description: EMSA-SELEX-seq; with BOB1 (ternary complex band); 20 mM Tris-HCl pH 7.6, 140 mM NaCl, 10% glycerol, 0.5 mM EDTA, 0.05% Triton X-100, 0.1 mg/mL BSA, 0.1 mg/mL poly(dI-dC), 5 mM DTT, room temperature, 20 min; high values mean tight binding. To be noted: protein: recombinant;recombinant; copies: 1;1; dsDNA, one strand shown. Put shortly:
as §1

Experiment [2] deals with T2, POU2 (OCT2 POU domain);BOB1 (OBF1, OCA-B) (human;human, UniProt P09086;Q16633 175-386;1-256, |).
T2 sequence 1: T1 sequence
T2 sequence 2: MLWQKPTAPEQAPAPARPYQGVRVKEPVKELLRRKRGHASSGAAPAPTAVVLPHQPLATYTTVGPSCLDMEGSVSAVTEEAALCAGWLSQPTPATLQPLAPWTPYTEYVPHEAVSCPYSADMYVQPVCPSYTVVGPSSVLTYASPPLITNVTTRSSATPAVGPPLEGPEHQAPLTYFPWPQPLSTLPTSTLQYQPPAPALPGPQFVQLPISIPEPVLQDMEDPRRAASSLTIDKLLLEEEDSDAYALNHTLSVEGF
The description is as above. As to conditions: protein: recombinant;recombinant; copies: 1;1; dsDNA, one strand shown. The method, boiled down: as §1

POU1 (OCT1 POU domain), sequence (P14859 260-458): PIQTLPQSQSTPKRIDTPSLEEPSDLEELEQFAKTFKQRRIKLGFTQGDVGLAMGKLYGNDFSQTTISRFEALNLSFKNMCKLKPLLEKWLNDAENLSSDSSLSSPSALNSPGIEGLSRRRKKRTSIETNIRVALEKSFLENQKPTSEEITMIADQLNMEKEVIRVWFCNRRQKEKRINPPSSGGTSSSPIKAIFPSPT

Take ACATGAAT: the binding signal with POU1 (OCT1 POU domain) is 0.151 % of ANNNNAAN 8-mers; with POU2 (OCT2 POU domain), 0.179 % of ANNNNAAN 8-mers; in experiment [1] it was 0.0773 % of ANNNNAAN 8-mers; in experiment [2] it was 0.0925 % of ANNNNAAN 8-mers.

With ATGTCAAG, the binding signal in the experiment with POU1 (OCT1 POU domain) was 0.0378 % of ANNNNAAN 8-mers; with POU2 (OCT2 POU domain) it was 0.0535 % of ANNNNAAN 8-mers; in experiment [1] it was 0.0406 % of ANNNNAAN 8-mers; in experiment [2], 0.052 % of ANNNNAAN 8-mers.

ATAGGAAC: the binding signal was 0.0339 % of ANNNNAAN 8-mers with POU1 (OCT1 POU domain), 0.0449 % of ANNNNAAN 8-mers with POU2 (OCT2 POU domain), 0.0375 % of ANNNNAAN 8-mers in experiment [1] and 0.0545 % of ANNNNAAN 8-mers in experiment [2].

ATCAGAAA: the binding signal with POU1 (OCT1 POU domain) is 0.0446 % of ANNNNAAN 8-mers; in the experiment with POU2 (OCT2 POU domain), 0.0529 % of ANNNNAAN 8-mers; in experiment [1] it was 0.0546 % of ANNNNAAN 8-mers; in experiment [2], 0.0438 % of ANNNNAAN 8-mers.

As for AGACAAAT, the binding signal with POU1 (OCT1 POU domain) is 0.114 % of ANNNNAAN 8-mers; with POU2 (OCT2 POU domain), 0.0748 % of ANNNNAAN 8-mers; in experiment [1], 0.187 % of ANNNNAAN 8-mers; in experiment [2], 0.105 % of ANNNNAAN 8-mers.

For the sequence AGACTAAA, the binding signal in the experiment with POU1 (OCT1 POU domain) is 0.0374 % of ANNNNAAN 8-mers; with POU2 (OCT2 POU domain), 0.0443 % of ANNNNAAN 8-mers; in experiment [1], 0.0297 % of ANNNNAAN 8-mers; in experiment [2], 0.0289 % of ANNNNAAN 8-mers.

In the case of ACTATAAT, the binding signal was 0.0595 % of ANNNNAAN 8-mers in the experiment with POU1 (OCT1 POU domain), 0.0748 % of ANNNNAAN 8-mers with POU2 (OCT2 POU domain), 0.0472 % of ANNNNAAN 8-mers in experiment [1] and 0.0388 % of ANNNNAAN 8-mers in experiment [2].

On to AGCAAAAT, for which the binding signal in the experiment with POU1 (OCT1 POU domain) is 0.102 % of ANNNNAAN 8-mers; with POU2 (OCT2 POU domain) it was 0.0702 % of ANNNNAAN 8-mers; in experiment [1] it was 0.107 % of ANNNNAAN 8-mers; in experiment [2], 0.0759 % of ANNNNAAN 8-mers.

AATCTAAG: the binding signal with POU1 (OCT1 POU domain) is 0.0553 % of ANNNNAAN 8-mers; with POU2 (OCT2 POU domain), 0.0587 % of ANNNNAAN 8-mers; in experiment [1], 0.062 % of ANNNNAAN 8-mers; in experiment [2], 0.0545 % of ANNNNAAN 8-mers.

In the case of AGTAAAAG, the binding signal was 0.061 % of ANNNNAAN 8-mers with POU1 (OCT1 POU domain), 0.0662 % of ANNNNAAN 8-mers in the experiment with POU2 (OCT2 POU domain), 0.0913 % of ANNNNAAN 8-mers in experiment [1] and 0.0578 % of ANNNNAAN 8-mers in experiment [2].

For the sequence ACGGCAAG, the binding signal is 0.0206 % of ANNNNAAN 8-mers with POU1 (OCT1 POU domain), 0.027 % of ANNNNAAN 8-mers in the experiment with POU2 (OCT2 POU domain), 0.0211 % of ANNNNAAN 8-mers in experiment [1] and 0.0239 % of ANNNNAAN 8-mers in experiment [2].

For the sequence AGTTCAAC, the binding signal with POU1 (OCT1 POU domain) was 0.0229 % of ANNNNAAN 8-mers; with POU2 (OCT2 POU domain), 0.0173 % of ANNNNAAN 8-mers; in experiment [1], 0.0246 % of ANNNNAAN 8-mers; in experiment [2], 0.0173 % of ANNNNAAN 8-mers.

For ATATGAAT, the binding signal with POU1 (OCT1 POU domain) was 0.243 % of ANNNNAAN 8-mers; in the experiment with POU2 (OCT2 POU domain), 0.316 % of ANNNNAAN 8-mers; in experiment [1] it was 0.122 % of ANNNNAAN 8-mers; in experiment [2], 0.141 % of ANNNNAAN 8-mers.

As to ACCTTAAA, the binding signal with POU1 (OCT1 POU domain) is 0.021 % of ANNNNAAN 8-mers; with POU2 (OCT2 POU domain) it was 0.023 % of ANNNNAAN 8-mers; in experiment [1], 0.0375 % of ANNNNAAN 8-mers; in experiment [2], 0.0173 % of ANNNNAAN 8-mers.

In the case of AAGCGAAA, the binding signal with POU1 (OCT1 POU domain) is 0.0358 % of ANNNNAAN 8-mers; with POU2 (OCT2 POU domain), 0.0391 % of ANNNNAAN 8-mers; in experiment [1], 0.0429 % of ANNNNAAN 8-mers; in experiment [2], 0.0289 % of ANNNNAAN 8-mers.

For the sequence AACAAAAA, the binding signal with POU1 (OCT1 POU domain) was 0.0831 % of ANNNNAAN 8-mers; with POU2 (OCT2 POU domain), 0.0662 % of ANNNNAAN 8-mers; in experiment [1] it was 0.121 % of ANNNNAAN 8-mers; in experiment [2], 0.0726 % of ANNNNAAN 8-mers.

With AAGCGAAC, the binding signal with POU1 (OCT1 POU domain) is 0.0221 % of ANNNNAAN 8-mers; with POU2 (OCT2 POU domain), 0.0178 % of ANNNNAAN 8-mers; in experiment [1] it was 0.0176 % of ANNNNAAN 8-mers; in experiment [2], 0.0231 % of ANNNNAAN 8-mers.

For AAGTCAAA, the binding signal in the experiment with POU1 (OCT1 POU domain) is 0.141 % of ANNNNAAN 8-mers; in the experiment with POU2 (OCT2 POU domain), 0.113 % of ANNNNAAN 8-mers; in experiment [1] it was 0.258 % of ANNNNAAN 8-mers; in experiment [2], 0.165 % of ANNNNAAN 8-mers.

With ATCGTAAC, the binding signal with POU1 (OCT1 POU domain) is 0.0236 % of ANNNNAAN 8-mers; in the experiment with POU2 (OCT2 POU domain), 0.0288 % of ANNNNAAN 8-mers; in experiment [1], 0.0238 % of ANNNNAAN 8-mers; in experiment [2], 0.0322 % of ANNNNAAN 8-mers.

With ACTACAAA, the binding signal in the experiment with POU1 (OCT1 POU domain) is 0.0214 % of ANNNNAAN 8-mers; with POU2 (OCT2 POU domain), 0.0391 % of ANNNNAAN 8-mers; in experiment [1], 0.0285 % of ANNNNAAN 8-mers; in experiment [2] it was 0.0256 % of ANNNNAAN 8-mers.

Take AAATGAAT: the binding signal in the experiment with POU1 (OCT1 POU domain) was 0.256 % of ANNNNAAN 8-mers; with POU2 (OCT2 POU domain) it was 0.273 % of ANNNNAAN 8-mers; in experiment [1], 0.181 % of ANNNNAAN 8-mers; in experiment [2], 0.239 % of ANNNNAAN 8-mers.

ACAGGAAC: the binding signal with POU1 (OCT1 POU domain) was 0.0244 % of ANNNNAAN 8-mers; in the experiment with POU2 (OCT2 POU domain), 0.0265 % of ANNNNAAN 8-mers; in experiment [1] it was 0.0222 % of ANNNNAAN 8-mers; in experiment [2], 0.0239 % of ANNNNAAN 8-mers.

Turning to AACAGAAT, the binding signal with POU1 (OCT1 POU domain) is 0.0645 % of ANNNNAAN 8-mers; with POU2 (OCT2 POU domain) it was 0.0679 % of ANNNNAAN 8-mers; in experiment [1], 0.0507 % of ANNNNAAN 8-mers; in experiment [2], 0.0594 % of ANNNNAAN 8-mers.

The values are drawn from paper PMC10812921, “Transcriptional Coactivator BOB1 (OBF1, OCA-B) Modulates the Specificity of DNA Recognition by the POU-Domain Factors OCT1 and OCT2 in a Monomeric Configuration”.
